Measured values taken from PubChem BioAssay (NCATS).
Inconclusive results are not listed. The source made the active and inactive calls. The call rests on the fitted dose curve; in most records, active means well fitted cell-killing curve with a large enough effect; inconclusive means small, poorly fitted or top-dose-only effect, or effect the other way; inactive means no such curve, though single readings can be large or run the other way.

experiment: Viability qHTS for spleen associated tyrosine kinase inhibitor (SYKi) naive MV4-11 cells (AID 1963823); conditions: MV4-11 AML viability, CellTiter-Glo luminescence, 72 h; series mostly up to 45 µM; viability (% of control): at the top concentration; further: nearly all actives have a fitted effect of over 40% in size
Summary of the method: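 Luminescence from CellTiter-Glo, developed 10 min at room temperature, gave viability of MV4-11 cells never exposed to SYK inhibitor. Cells (500/well) had been incubated with compounds for 72 hr under standard culture conditions.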
Potency means the concentration at half of the fitted maximal effect.

Compound | Potency | viability (% of control)
O=C(O)c1ccc(S(=O)(=O)N(Cc2ccc(OC(F)(F)F)cc2)c2ncc(C(F)(F)F)cc2Cl)cc1 | 20.6 µM (active) | –
C=C[C@H]1[C@H](O[C@@H]2O[C@H](CO)[C@@H](O)[C@H](O)[C@H]2O)OC=C2C(=O)OCC[C@]21O | – | 65.2% (inactive)
CC(C)C1NC(=O)CNC(=O)C2CCCN2C(=O)C(Cc2c[nH]c3ccccc23)NC(=O)CNC(=O)C(C(O)c2ccc(O)cc2)NC(=O)CNC1=O (stereo not given) | – | 79.6% [at 17.3 µM] (inactive)
C=C1CC2[C@@]3(C)C=CC(=O)C(C)(C)C3=C(O)C(=O)[C@@]2(C)C2(C(=O)OC)C(=O)C(C)OC(=O)[C@@]12C (stereo not given in full) | 10 µM (active) | –
O=C1NC(=O)[C@@H](c2cn3c4c(cccc24)CCC3)[C@@H]1c1c[nH]c2ccccc12 | 1.18 µM (active) | –
Cn1c(=O)c2nc(/C=C/c3cccc(Cl)c3)n(C)c2n(C)c1=O | – | 93% [at 91.9 µM] (inactive)
COc1cc(C(C)=O)ccc1O[C@@H]1O[C@H](CO[C@@H]2OC[C@@H](O)[C@H](O)[C@H]2O)[C@@H](O)[C@H](O)[C@H]1O | – | 48.3% [at 17.3 µM] (inactive)
C=C(CCO[C@@H]1O[C@H](CO)[C@@H](O)[C@H](O)[C@H]1O)C(=O)O | – | 87% (inactive)
C[C@@H]1O[C@@H](O[C@@H]2[C@@H](O)[C@H](O[C@@H]3[C@@H](O)[C@@H](O)[C@H](O[C@H]4[C@H](OC(=O)[C@]56CCC(C)(C)C[C@H]5C5=CCC7[C@@]8(C)C[C@H](O)[C@H](O[C@@H]9O[C@H](C(=O)O)[C@@H](O)[C@H](O)[C@H]9O)[C@@](C)(CO)C8[C@H](O)C[C@@]7(C)[C@]5(C)CC6)OC[C@H](O)[C@@H]4O)O[C@H]3C)OC[C@H]2O)[C@H](O)[C@H](O)[C@H]1O (stereo not given in full) | – | 78.4% [at 9.25 µM] (inactive)
C[C@H]1CC[C@H]2[C@@H](C=C[C@@](C)(O)[C@]2(C)C(=O)CCO)C1 | – | 70.1% (inactive)

experiment: Viability qHTS for spleen associated tyrosine kinase inhibitor (SYKi) drug resistant MV4-11 cells (AID 1963824); conditions: SYKi-resistant MV4-11 viability, CellTiter-Glo, 72 h; series mostly up to 45 µM; viability, % of control: at the top concentration; further: nearly all actives have a fitted effect of over 35% in size
Summary of the method: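 SYK-inhibitor-resistant MV4-11 AML cells were seeded at 500 per well onto compound and cultured 72 hours (37 °C, 5% CO2). CellTiter-Glo was then added, and after 10 min at room temperature, luminescence gave viability.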

Compound | viability, % of control | Potency
Nc1c(-c2ccccc2)nc(Cl)c2c(O)n[nH]c(=O)c12 | 69.2% (inactive) | –
CC1CCC2(C(=O)O)CCC3(C)C(=CCC4C5(C)CCC(OC(=O)/C=C/c6ccccc6)C(C)(C)C5CCC43C)C2C1C (stereo not given) | 4.22% [at 17.3 µM] (inactive) | –
O=C1COc2nccc(-c3ccccc3F)c2CN1Cc1cc(C(F)(F)F)cc(C(F)(F)F)c1 | – | 16.4 µM (active)
C=C1CC[C@@H]2[C@](C)(CO)[C@H](O)CC[C@@]2(C)[C@@H]1C/C=C1/C(=O)OC[C@@H]1O | – | 3.21 µM (active)
O=c1nc(-c2ccccn2)sc2ccccc12 | – | 2.59 µM (active)
O=C(c1ccccc1)c1c(O)cc(O)cc1O[C@@H]1O[C@H](CO)[C@@H](O)[C@H](O)[C@H]1O | 90.3% (inactive) | –
COC(=O)C1=COC(O[C@@H]2O[C@H](CO)[C@@H](O)[C@H](O)[C@H]2O)/C(=C\COC(=O)c2ccc(OC3OC(CO)C(O)C(O)C3O)c(OC)c2)C1CC(=O)OCCc1ccc(O)cc1 (stereo not given in full) | 105% [at 9.25 µM] (inactive) | –
C=C1C(=O)OC2C1CCC1(C)C(O)CCC(=C)C21 (stereo not given) | – | 4.61 µM (active)
CC1(C)CC2C(O)C3=C(CC(C)(O)C2C1)C(=O)OC3O (stereo not given) | 82.3% (inactive) | –
O=C(/C=C/c1ccccc1)OC[C@H]1O[C@@H](OC(=O)c2cc(O)c(O)c(O)c2)[C@H](O)[C@@H](O)[C@@H]1O | 98.4% [at 17.3 µM] (inactive) | –
C=CC(C)(O)CO[C@@H]1O[C@H](CO)[C@@H](O)[C@H](O)[C@H]1O (stereo not given in full) | 103% (inactive) | –
C=CC1(C)CC(OC(=O)C(=C)C(O)COC(C)=O)C(C(=C)C(=O)OC)C(O)C1C(=C)CO (stereo not given) | – | 10 µM (active)
Cc1ccc(NS(=O)(=O)c2cc3c(cc2N[C@H](C)CO)NC(=O)CC3)cc1C | – | 14.6 µM (active)
O=C1C(Cl)=C(N2CCOCC2)C(=O)N1c1ccc(Cl)c(Cl)c1 | – | 5.02 µM (active)
CC(C)CC(=O)c1c(O)cc2c(c1O)C(CC(C)C)C1=C(O2)C(C)(C)C(=O)C(C)(C)C1=O (stereo not given) | – | 8.93 µM (active)
CC1=CC(=O)CC(C)(C)C1(O)CCC(C)O (stereo not given) | 60.7% (inactive) | –
O=C(O[C@H]1[C@@H]2C=CO[C@@H](O[C@@H]3O[C@H](CO)[C@@H](O)[C@H](O)[C@H]3O)[C@@H]2[C@@]2(CO)O[C@@H]12)c1ccc(O)cc1 | 93.9% [at 17.3 µM] (inactive) | –
C#CCN(Cc1cc2c(=O)n(C)c(CN3CCN(C)CC3)nc2cc1Cl)c1ccc(C(=O)NCc2cccnc2)cc1 | 2.34% (inactive) | –
CC(C)=CC/C=C(\C)[C@H]1CC[C@]2(C)[C@@H]1[C@H](O)C[C@@H]1[C@@]3(C)CC[C@H](O)C(C)(C)[C@@H]3[C@@H](O[C@@H]3O[C@H](CO)[C@@H](O)[C@H](O)[C@H]3O)C[C@]12C | 69.8% (inactive) | –
O=C(O[C@H]1[C@@H]2C=CO[C@@H](O[C@@H]3O[C@H](CO)[C@@H](O)[C@H](O)[C@H]3O)[C@@H]2[C@@]2(CO)O[C@@H]12)c1ccc(O)c(O)c1 | 103% [at 17.3 µM] (inactive) | –

Compound | viability, % of control | Potency
Cc1ccc(NS(=O)(=O)c2ccc3c(c2)CCC(=O)N3)cc1C | – | 9.2 µM (active)
COC(=O)c1ccnc(-c2cc(C(=O)Nc3ccc(C4(N)CC4)cc3)ccn2)c1 | 7.19% (inactive) | –
CC1(C)CCC2(C(=O)OC3OC(COC4OC(CO)C(O)C(O)C4O)C(O)C(O)C3O)CCC3(C)C(=CCC4C5(C)CCC(O)C(C)(C(=O)O)C5CCC43C)C2C1O (stereo not given) | 102% [at 9.25 µM] (inactive) | –
CCN(CC)CCOc1ccc2c(c1)C(=O)c1cc(OCCN(CC)CC)ccc1-2 | – | 9.44 µM (active)
Cc1cc(CN)cc(C)c1NC(=O)c1ccc(-c2cc(Cl)ccc2Cl)o1 | – | 9.2 µM (active)
CCN[C@@H]1C[C@H](N)[C@@H](O[C@H]2OC(CN)=CC[C@H]2N)[C@H](O)[C@H]1O[C@H]1OC[C@](C)(O)[C@H](NC)[C@H]1O | 96.6% [at 17.3 µM] (inactive) | –
OC[C@@]1(O)CO[C@H](OC[C@H]2O[C@@H](OC(CCCCc3ccc(O)cc3)CCc3ccc(O)cc3)[C@H](O[C@H]3OC[C@](O)(CO)[C@H]3O)[C@@H](O)[C@@H]2O)[C@@H]1O (stereo not given in full) | 99.2% [at 17.3 µM] (inactive) | –
OC[C@H]1O[C@@H](O[C@@H]2OC=C[C@H]3[C@H](O)[C@@H]4O[C@]4(CO)[C@@H]23)[C@H](O)[C@@H](O)[C@@H]1O | 95% (inactive) | –
COC(=O)[C@H](O)[C@H]1C(C)(C)[C@H](OC(=O)C(C)C)[C@@]2(O)C(=O)[C@]1(C)C1CC[C@]3(C)C(CC(=O)O[C@H]3c3ccoc3)[C@]13O[C@@H]32 (stereo not given in full) | 51.2% [at 17.3 µM] (inactive) | –
Cc1csc2c(N[C@@H](C)CN3CCN(S(=O)(=O)c4ccc(Cl)c(Cl)c4)CC3)ncnc12 | – | 0.231 µM (active)
O=C(O)c1ccc(S(=O)(=O)N(Cc2ccc(OC(F)(F)F)cc2)c2ncc(C(F)(F)F)cc2Cl)cc1 | – | 23.1 µM (active)
C=C[C@H]1[C@H](O[C@@H]2O[C@H](CO)[C@@H](O)[C@H](O)[C@H]2O)OC=C2C(=O)OCC[C@]21O | 75.4% (inactive) | –
CC(C)C1NC(=O)CNC(=O)C2CCCN2C(=O)C(Cc2c[nH]c3ccccc23)NC(=O)CNC(=O)C(C(O)c2ccc(O)cc2)NC(=O)CNC1=O (stereo not given) | 98.9% [at 17.3 µM] (inactive) | –
C=C1CC2[C@@]3(C)C=CC(=O)C(C)(C)C3=C(O)C(=O)[C@@]2(C)C2(C(=O)OC)C(=O)C(C)OC(=O)[C@@]12C (stereo not given in full) | – | 10 µM (active)
O=C1NC(=O)[C@@H](c2cn3c4c(cccc24)CCC3)[C@@H]1c1c[nH]c2ccccc12 | – | 1.32 µM (active)
Cn1c(=O)c2nc(/C=C/c3cccc(Cl)c3)n(C)c2n(C)c1=O | 80.4% [at 91.9 µM] (inactive) | –
COc1cc(C(C)=O)ccc1O[C@@H]1O[C@H](CO[C@@H]2OC[C@@H](O)[C@H](O)[C@H]2O)[C@@H](O)[C@H](O)[C@H]1O | 40.5% [at 17.3 µM] (inactive) | –
C=C(CCO[C@@H]1O[C@H](CO)[C@@H](O)[C@H](O)[C@H]1O)C(=O)O | 77% (inactive) | –
C[C@@H]1O[C@@H](O[C@@H]2[C@@H](O)[C@H](O[C@@H]3[C@@H](O)[C@@H](O)[C@H](O[C@H]4[C@H](OC(=O)[C@]56CCC(C)(C)C[C@H]5C5=CCC7[C@@]8(C)C[C@H](O)[C@H](O[C@@H]9O[C@H](C(=O)O)[C@@H](O)[C@H](O)[C@H]9O)[C@@](C)(CO)C8[C@H](O)C[C@@]7(C)[C@]5(C)CC6)OC[C@H](O)[C@@H]4O)O[C@H]3C)OC[C@H]2O)[C@H](O)[C@H](O)[C@H]1O (stereo not given in full) | 89.9% [at 9.25 µM] (inactive) | –
C[C@H]1CC[C@H]2[C@@H](C=C[C@@](C)(O)[C@]2(C)C(=O)CCO)C1 | 98% (inactive) | –
